An excerpt weighted towards active compounds, which were near 5.2% of everything screened.
SKN-1 block: blocks SKN-1 activity in C. elegans; C. elegans VP596 Pgst-4::GFP/RFP ratio, acrylamide-induced, 24 h; actives 0.49% (n = 360,000); inhibition, % at 21.8 µM;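 active = interference check ratio from 0.5 to 1.5 plus GFP to RFP signal ratio inhibition reaching or exceeding a fixed threshold, cut at about 30% in these data, passing the limit was not always enough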
NadD block: blocks S. aureus nicotinate mononucleotide adenylyltransferase. inhibition, % at 20 µM. actives 0.78% (n = 360,000). purified NadD enzyme, colorimetric absorbance read-out. AID 602399; in the data active = inhibition above about 26%
esBAF inh: SWI/SNF esBAF complex inhibition | reporter increase, % at 12.5 µM | actives 2% (n = 350,000) | mouse ES cells, Bmi1-luciferase knock-in reporter, 24 h; 100% = twice the neutral-well signal | AID 602393; in the data active = activation above about 40%;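 also: 0% = median of the plate's neutral control wells and 100% = double that signal; a rise in the Bmi1 reporter signal indicates esBAF inhibition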
SMARCA2 activ: increases SMARCA2 function in MMTV reporter cells; MG213 cells, MMTV-luciferase reporter, dexamethasone, overnight; activation, % at 9.1 µM; actives 1% (n = 370,000); AID 652017; in the data active = activation above about 7.8%;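 also: 0% = vehicle wells and 100% = reference activator wells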
NR3A LBD binder: modulates the human NR3A ligand-binding domain; NR3A LBD differential scanning fluorimetry, Tm shift; 0% = protein alone, 100% = glycine-bound protein; Tm shift relative to glycine control, % at 25 µM; actives 2.5% (n = 340,000); AID 1259313;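 active = melting temperature shift of at least 10% of the positive control shift, at one fixed dose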
Vif inh: HIV Vif inhibition; HEK293T cells, Vif self-association by quenched fluorescence, imaging, 24 h; inhibition, % at 7.49 µM; actives 0.35% (n = 340,000); in the data active = inhibition above about 50%, passing the limit was not always enough
Active calls of the source: *; / = not tested or not shown.

SMILES	SKN-1 block	NadD block	esBAF inh	SMARCA2 activ	NR3A LBD binder	Vif inh
O=C(N/N=C/c1ccc(O)cc1)c1cccc(N/N=C/c2ccc(O)cc2)c1	-24.0	15.3	19.1	6.7	8.9	3.1
CN(C)CC(=O)Nc1ccc2c(c1)[C@H]1C[C@H](CC(=O)N3CCN(C)CC3)O[C@H](CO)[C@H]1O2	/	/	-4.7	/	/	/
O=C1C=C(c2cc3ccccc3s2)C[C@@H](c2ccc(Cl)cc2)C1	6.2	-0.1	19.4	0.8	-2.7	-2.3
CN(C)S(=O)(=O)c1cccc(-c2cn3cc(Cl)ccc3n2)c1	-11.0	-8.3	45.1*	/	-0.1	-10.8
O=C(N/N=C/c1cccc(F)c1)c1ccc(Cl)cc1	9.2	1.1	68.8*	3.0	-11.3	5.3
Cc1cccc2nc3ccccc3nc12	8.4	4.6	1.4	-3.8	-0.2	0.5
CCOc1ccc(/C=N/NC(=O)c2ccoc2C)cc1OC	-6.7	-5.7	48.5*	3.8	-5.2	9.5
CCOc1ncccc1C(=O)OCC(=O)c1cc(C)n(Cc2ccco2)c1C	-1.0	-4.4	58.3*	2.2	-0.3	-5.7
CO[C@@H]1CN(C)C(=O)c2ccc(NC(=O)C3CCC3)cc2OC[C@@H](C)N(Cc2ccncc2)C[C@@H]1C	/	/	-7.2	/	/	/
CCN(CC)Cc1cc(O)c(CN(CC)CC)cc1O	1.2	31.0*	/	5.1	-3.1	-1.1
CCc1c(C)nc2ncnn2c1Nc1ccc(C(C)=O)cc1	14.7	9.2	47.7*	-0.6	1.0	/
COC(=O)c1cc(NC(=O)c2ccc(C)cc2)c(=O)oc1C	-9.1	3.4	45.4*	3.6	2.4	21.5
CCCN1[C@@H]2c3ccc(-c4ccccc4)c(=O)n3C[C@@H]2[C@@H](CO)[C@@H]1C(=O)N1CCOCC1	/	/	5.1	/	/	/
Cc1[nH]c2c(C)cccc2c1CCNS(=O)(=O)c1cccc([N+](=O)[O-])c1	-5.4	-9.5	/	-2.6	30.2*	-4.2
CO[C@@H]1CN(C)C(=O)c2ccc(NC(=O)NC3CCCCC3)cc2OC[C@@H](C)N(CC2CCOCC2)C[C@H]1C	/	/	3.9	/	/	/
O=C(CC1CCCCC1)NCc1ccccc1Cl	-4.7	4.2	52.6*	1.3	-1.5	-1.8
C(=N\Nc1nc2ccccc2[nH]1)/c1ccncc1	2.2	1.1	/	3.7	0.2	-2.6
COc1ccc(C(=O)N/N=C/C(=O)c2ccccc2)cc1	-10.1	0.6	62.1*	2.6	3.3	-3.8
FC(F)Sc1ccc(NC(=S)NCC2CCCCC2)cc1	13.1	-3.1	24.0	-10.9	30.6*	-9.5
CNC(=O)C[C@@H]1CC[C@@H]2[C@H](COc3ccc(NC(=O)C(C)C)cc3C(=O)N2C)O1	/	/	4.2	/	/	/
O=C(Nc1ccccc1Br)c1cc(=O)c2ccccc2o1	23.3	-7.1	49.2*	7.6	0.1	0.0
CCC(=O)N1C[C@H](C)[C@H](OC)CN(C)C(=O)c2cc(NC(=O)c3cc(C)on3)ccc2OC[C@@H]1C	/	/	-2.4	/	/	/
COc1ccc(-c2cc(C(=O)NC3CCCC3)no2)cc1	4.8	-2.8	7.1	4.4	-3.5	6.2
COc1ccc(C2C(C(=O)OC(C)C)=C(C)N=c3s/c(=C\c4cccs4)c(=O)n32)cc1 (stereo not given)	43.4*	19.6	-6.9	-1.3	0.5	-5.1
OC1CCC2CN3CCc4c([nH]c5ccccc45)C3CC2C1 (stereo not given)	3.6	0.8	62.2*	1.5	/	-2.8
SMILES	SKN-1 block	NadD block	esBAF inh	SMARCA2 activ	NR3A LBD binder	Vif inh
COc1cc(/C=N/Nc2ccc(C(F)(F)F)cn2)ccc1O	-6.8	-1.6	/	0.7	30.4*	-5.0
CCC(=O)N1CC[C@@H]2[C@@H](CO)Nc3ccc(C#Cc4ccc(F)cc4)cc3[C@@H]21	/	/	2.1	/	/	/
O=C(Nc1cccnc1)c1cc(-c2ccc3c(c2)OCO3)on1	38.9*	2.7	68.7*	5.6	0.0	/
C[C@H](CO)N1C[C@H](C)[C@H](CN(C)C(=O)Nc2ccc(F)cc2)Oc2ccc(NS(C)(=O)=O)cc2CC1=O	/	/	-1.7	/	/	/
COc1cc(C(=O)N/N=C/c2ccc3c(c2)c2ccccc2n3C)ccc1O	4.4	21.4	5.1	1.3	38.1*	2.2
CCN(CC)c1ccc(/C=N/NC(=O)Cc2nnc(NC(=O)Nc3ccccc3)s2)cc1	31.4	47.9*	/	0.2	-2.4	4.4
O=C(CSc1ncn(-c2ccccc2)n1)Nc1ccc(Br)cn1	2.1	1.5	0.5	-1.4	-0.9	6.0
O=C(COc1ccc(Br)cc1Cl)NC(=S)Nc1ccccn1	-1.8	0.3	49.6*	-0.6	-2.0	-5.0
CCCC(=O)Nc1nc(-c2ccc(Cl)s2)cs1	22.3	-4.7	/	-3.2	-1.4	-10.9
COc1ccc(CN(C)C[C@H]2Oc3c(NS(C)(=O)=O)cccc3C(=O)N([C@H](C)CO)C[C@H]2C)cc1	/	/	-1.9	/	/	/
Cc1ccc(NC(=O)C2CCN(S(=O)(=O)c3c(C)noc3/C=C/c3ccco3)CC2)nc1	-9.3	10.0	-3.0	-4.1	-1.1	-5.9
Cc1cc(N2CCOCC2)nc2ccc(Cl)cc12	20.5	-3.9	56.9*	5.6	0.6	-12.3
CC(=O)NC[C@H]1[C@H](c2ccc(C3=CCCC3)cc2)[C@@H](CO)N1Cc1cccnc1	/	/	6.3	/	/	/
C[C@@H]1CN([C@@H](C)CO)C(=O)c2cc(NC(=O)C3CC3)ccc2O[C@@H]1CN(C)C(=O)Nc1ccc2c(c1)OCO2	/	/	5.9	/	/	/
OCCC1CN(Cc2nc(-c3ccccc3)cs2)CCN1C1CCCC1 (stereo not given)	-1.1	-9.4	0.5	1.6	0.6	-2.7
O=C1[C@H](Cc2ccccc2)NCCCC[C@@H](c2ccc(Cl)cc2)N1Cc1ccc(Cl)cc1	-2.2	-6.4	-7.2	-1.4	-18.9	2.0
O=C(Cc1nnc(NC(=O)Nc2ccccc2)s1)Nc1ccccc1	18.6	6.4	/	-2.5	12.4*	2.4
C[C@@H]1CN([C@@H](C)CO)C(=O)c2cc(NC(=O)CCC(F)(F)F)ccc2O[C@@H](C)CCCCO[C@@H]1CN(C)S(=O)(=O)c1ccccc1	/	/	-8.3	/	/	/
